This is an account of results in PubChem BioAssay (NCI).

The nature of test [1]: NCI Yeast Anticancer Drug Screen. Data for the rad50 strain (AID 155).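 Further: 0% = growth of vehicle-only cultures of the same strain.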 Conditions: S. cerevisiae rad50 strain growth inhibition; at 50.0 µM; active compounds read high. The method, boiled down:
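Inhibition values express reduced yeast growth in compound-treated cultures relative to vehicle-treated controls.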

The nature of test [2]: NCI Yeast Anticancer Drug Screen. Data for the mec2-1 strain (AID 157). To be noted: S. cerevisiae mec2-1 strain, at 50.0 µM, active compounds read high. The gist of the method: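 Compounds were applied to mec2-1 yeast cells. Their growth was then compared with that of vehicle-treated cultures to give growth inhibition.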
Test [3] can be described thus: NCI Yeast Anticancer Drug Screen. Data for the sgs1 mgt1 strain (AID 161).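 Further: 0% = growth of cultures given vehicle only.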 To be noted: S. cerevisiae sgs1 mgt1 strain, at 50.0 µM, active compounds read high. The gist of the method:
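Yeast cells carrying a defined DNA-repair defect were exposed to test compounds. Growth inhibition was measured relative to vehicle-treated controls.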

Test [4] is described as follows: NCI Yeast Anticancer Drug Screen. Data for the cln2 rad14 strain (AID 165).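 Further: 0% = growth equal to vehicle treated cultures.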 Conditions: S. cerevisiae cln2 rad14 strain, at 50.0 µM, active compounds read high. The method, boiled down:
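Strain: cln2 rad14 yeast, altered in cell cycle control and DNA damage repair. Read-out: growth inhibition vs vehicle.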

Test [5] is described as follows: NCI Yeast Anticancer Drug Screen. Data for the bub3 strain (AID 167). Conditions: S. cerevisiae bub3 mutant strain, at 50.0 µM, active compounds read high. The method, boiled down: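 Steps: expose the mutant yeast strain to compound; grow alongside vehicle-treated cultures; measure growth; express inhibition against the vehicle cultures.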
The nature of test [6]: NCI Yeast Anticancer Drug Screen. Data for the mlh1 rad18 strain (AID 175). To be noted: S. cerevisiae mlh1 rad18 strain growth inhibition; at 50.0 µM; active compounds read high. The gist of the method: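 A repair-deficient yeast strain is exposed to test compound, and growth is scored relative to vehicle-treated controls.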

The panel holds about 79,000 compounds, 15% with a hit somewhere; the sample as a whole holds those more often. A number with no mark means an inactive call. The source made the active and inactive calls. No stated cut-off is given here; in the data, active means growth inhibition above about 70%; inactive means the rest.

`CCNC(=O)Nc1nc2ccccc2s1`: the growth inhibition is -27.8% in test [1]; -13% in test [2]; 1.75% in test [3]; -90.7% in test [4]; -23.8% in test [5]; -21.4% in test [6].

As to `CCC(=O)c1ccc([N+](=O)[O-])cc1`, the growth inhibition in test [1] is -14.2%; in test [2], -18.2%; in test [3], -24.7%; in test [4] it was -59.4%; in test [5], 1.95%; in test [6], -10.2%.

With `C[N+](C)(C)C1CCC1`, the growth inhibition in test [1] is -2.4%; in test [2] it was -4.75%; in test [3], -1.75%; in test [4], 8.35%; in test [5], -15.1%; in test [6] it was 5.7%.

With `Cc1ccccc1NC(=O)CSC#N`, the growth inhibition in test [1] is 10.2%; in test [2] it was 7.35%; in test [3] it was 1.7%; in test [4], 20.1%; in test [5] it was -12.6%; in test [6], 8.75%.

Take `C=C1C(=O)OC2C=C(C)CC3C=C(CCC=C(C)CCC12)C(=O)O3` (stereo unspecified): the growth inhibition in test [1] is 0.5%; in test [2], -33.5%; in test [3], -13.2%; in test [4], 4.9%; in test [5] it was -27.8%; in test [6], -17.7%.

With `COC1=C(N)C(=O)c2ccc(-c3ccccn3)nc2C1=O`, the growth inhibition in test [1] was 89.7% (active); in test [2], 92.3% (active); in test [3] it was 86.8% (active); in test [4] it was 89.8% (active); in test [5], 81.8% (active); in test [6], 92.9% (active).

Turning to `O=C1c2cccc3cccc(c23)C(=O)N1C(Cc1ccccc1)c1ccccc1` (stereo unspecified), the growth inhibition in test [1] was -15.5%; in test [2] it was -49.4%; in test [3] it was -15.1%; in test [4], -4.2%; in test [5] it was -37.8%; in test [6] it was -31.1%.

Take `O=C1c2ccccc2C(=O)N1N1C(=O)C2C3CCC(O3)C2C1=O` (stereo unspecified): the growth inhibition is 12.8% in test [1]; 0.4% in test [2]; 12.9% in test [3]; 15.9% in test [4]; 17.5% in test [5]; 9.3% in test [6].

As to `COC(=O)N1c2ccccc2C23CCN4CCCC5(CCC12C(C(=O)O)C5)C43` (stereo unspecified), the growth inhibition in test [1] was -2.6%; in test [2] it was 8.2%; in test [3], 0.15%; in test [4], -9.45%; in test [5] it was 3.9%; in test [6], 9.7%.

For `CCOC1=C(C#N)C(=O)NC2OC(CO)C(O)C2O1` (stereo unspecified), the growth inhibition is 11.4% in test [1]; 5.45% in test [2]; 11.6% in test [3]; -8.95% in test [4]; 17.9% in test [5]; 15.8% in test [6].

Take `CCCCCCCCCCCCCCCCCC(=O)N/N=C/c1ccc(Cl)cc1`: the growth inhibition in test [1] was -6.2%; in test [2] it was -8.95%; in test [3], -11.6%; in test [4], -15.4%; in test [5] it was -2.85%; in test [6], -25.1%.

On to `CCOC(=O)C1=C(C(=O)c2ccc(C)cc2)C(c2c(Cl)cccc2Cl)C(C(=O)c2ccc(C)cc2)=C(C(=O)OCC)N1`, for which the growth inhibition in test [1] was 18.4%; in test [2], 21.1%; in test [3] it was 37.8%; in test [4], 44.5%; in test [5], 54.9%; in test [6], 38%.

Consider `O=C(Nc1c(Cl)cccc1Cl)OCc1ccco1`, for which the growth inhibition in test [1] is 7.5%; in test [2], -10.6%; in test [3], 24.1%; in test [4], 3.15%; in test [5] it was 23.4%; in test [6], 19.6%.

In the case of `CSC1=NC=C(C#N)C2=NC(c3ccccc3)NN12` (stereo unspecified), the growth inhibition in test [1] was -0.3%; in test [2] it was -5.55%; in test [3], -6.6%; in test [4] it was -14.2%; in test [5], 2.8%; in test [6], 7%.

`CC1=NNC(=O)CC1C(O)c1ccccc1` (stereo unspecified): the growth inhibition in test [1] is -31.1%; in test [2], 3.65%; in test [3] it was -12.1%; in test [4], 3%; in test [5] it was -8.45%; in test [6], -11.4%.

In the case of `CCCCCCCCCCCCCCCC(=O)Nc1ccn(C2OC(CO)C(O)C2O)c(=O)n1` (stereo unspecified), the growth inhibition was -1.45% in test [1]; -19.9% in test [2]; 6.75% in test [3]; 10.1% in test [4]; -6.8% in test [5]; -14.7% in test [6].

For `C=Cn1c2ccccc2c2ccccc21`, the growth inhibition in test [1] was 46.9%; in test [2], 18.9%; in test [3] it was 26.9%; in test [4] it was 15.2%; in test [5] it was -6.75%; in test [6], -0.55%.

Regarding `O=C(N/N=C/c1ccc(O)cc1)C1CCCO1` (stereo unspecified), the growth inhibition in test [1] was 2.9%; in test [2] it was 26.5%; in test [3], -1.35%; in test [4] it was -64.2%; in test [5] it was 2.95%; in test [6] it was -9.45%.

Regarding `CCCOc1cncc(C)n1`, the growth inhibition in test [1] is 8%; in test [2], 19.1%; in test [3], -3.75%; in test [4], -3.85%; in test [5] it was 13.6%; in test [6] it was 9.95%.

For the molecule `O=C1C=CC2(C=C1)OCC(=O)O2`, the growth inhibition is 6.15% in test [1]; 10.2% in test [2]; 3.25% in test [3]; 4.65% in test [4]; -3.1% in test [5]; 0.5% in test [6].

Regarding `CC1(C)S/C(=C\c2ccccc2)c2nc3ccccc3c(=O)n21`, the growth inhibition in test [1] was -6.8%; in test [2], -7.2%; in test [3], -16.1%; in test [4] it was 2.3%; in test [5], -0.4%; in test [6] it was -21.4%.
